Data as given in the supplement of paper PMC12350171.
Counter-ions that a name gives are not always drawn. Values without a mark were called inactive.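 How the source made its calls: active = normalised median growth AUC below 0.1 of DMSO control; inactive = AUC 0.1 or higher.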

Experiments:
Experiment in all cases: growth AUC normalised to DMSO control (median) (fraction of control); higher = less growth inhibition, active = hit call of the paper
Details in all cases: 20 µM
[1] = system: P. vulgatus RND KO
How it was run: (§1)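 Anaerobic growth was tracked hourly at OD578 for 24 h in 96-well plates of mGAM seeded at OD578 0.01 with each approved-drug library compound at 20 μM and 1% DMSO. Strains had first been passaged twice overnight without oxygen. Three biological replicates were run. The reported median is the area under the curve, calculated by the trapezoidal rule on curves truncated at entry into stationary phase and normalised to vehicle wells on the same plate.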

[2] = system: P. vulgatus WT
How it was run: as §1

[3] = system: S. enterica typhimurium WT
How it was run: as §1

[4] = system: S. enterica typhimurium tolC KO
How it was run: as §1
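Further: active when median AUC fell below 0.1.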

Row | Structure (SMILES) | growth AUC normalised to DMSO control [1] | growth AUC normalised to DMSO control [2] | growth AUC normalised to DMSO control [3] | growth AUC normalised to DMSO control [4]
1 | CC(=O)c1cc2cccc(OCC(O)CNC(C)C)c2o1 (stereo not drawn) [Befunolol] | 1.03 | 1.06 | 1 | 1
2 | CCOc1ccccc1C(N)=O [Ethenzamide] | 1.02 | 1.03 | 1 | 1
3 | CCN(CC)C(=O)C1(c2ccccc2)CC1CN (stereo not drawn) [Milnacipran hydrochloride] | 1.02 | 1.01 | 0.999 | 1
4 | CC(=O)Oc1c(C)cccc1C(=O)O [Cresopirine] | 0.998 | 0.986 | 0.998 | 0.986
5 | O=c1[nH]cnc2c1ncn2[C@@H]1O[C@H](CO)[C@@H](O)[C@H]1O [Inosine] | 1.01 | 1.04 | 0.991 | 1.01
6 | CC(=O)OC[C@H]1O[C@@H](n2ncc(=O)[nH]c2=O)[C@H](OC(C)=O)[C@@H]1OC(C)=O [Azaribine] | 0.972 | 0.956 | 1 | 1
7 | CC1=C(C(=O)O)N2C(=O)[C@@H](NC(=O)[C@H](N)C3=CCC=CC3)[C@H]2SC1 [Cephradine monohydrate] | 1.04 | 1.05 | 0.991 | 1.01
8 | CC(C)Oc1ccc2c(=O)c(-c3ccccc3)coc2c1 [Ipriflavone] | 1.04 | 1.07 | 0.978 | 0.859
9 | CC(C)(C)C(O)/C=C/c1ccc2c(c1)OCO2 (stereo not drawn) [Stiripentol] | 1.01 | 1.02 | 1 | 0.93
10 | O=[N+]([O-])c1ccc(O)c2ncccc12 [Nitroxoline] | 0.0544 (active) | 0.0282 (active) | 0.237 | 0.169
11 | Cc1[nH]cnc1CN1CCc2c(c3ccccc3n2C)C1=O [Alosetron hydrochloride] | 0.996 | 0.999 | 1 | 0.995
12 | O=C(c1cc(O)c(O)c(O)c1)c1ccc(O)c(O)c1O [Exifone] | 0.975 | 0.993 | 0.986 | 0.995
13 | CCc1oc2ccccc2c1C(=O)c1cc(I)c(O)c(I)c1 [Benziodarone] | 0.647 | 0.606 | 0.999 | 0.815
14 | Cn1cc(C(=O)[C@@H]2CCc3[nH]cnc3C2)c2ccccc21 [Ramosetron hydrochloride] | 0.999 | 0.997 | 0.995 | 0.975
15 | COc1cc(/C=C/C(=O)N2CCN(CC(=O)N3CCCC3)CC2)cc(OC)c1OC [Cinepazide maleate] | 1.04 | 1.08 | 1.01 | 1.01
16 | CC[N+]1(CC)CCC(=C(c2ccccc2)c2ccccc2)C1C (stereo not drawn) [Prifinium Bromide] | 0.997 | 0.989 | 1 | 0.935
17 | CCOC(=O)C1=C[C@@H](OC(CC)CC)[C@H](NC(C)=O)[C@@H](N)C1 [Oseltamivir phosphate] | 1.08 | 1.05 | 0.996 | 0.984
18 | CC(C(=O)O)c1ccc(N2CC=CC2)c(Cl)c1 (stereo not drawn) [Pirprofen] | 1.08 | 1.06 | 1 | 1
19 | COC(=O)C1=C(C)NC(C)=C(C(=O)OCCN2CCN(C(c3ccccc3)c3ccccc3)CC2)C1c1cccc([N+](=O)[O-])c1 (stereo not drawn) [Manidipine Dihydrochloride] | 1.03 | 1.02 | 0.999 | 1.02
20 | CC1=NN(c2ccccc2)C(=O)C1 [Edaravone] | 0.998 | 1.01 | 1 | 0.982
21 | CCOC(=O)[C@H](CCc1ccccc1)N[C@H]1CS[C@H](c2cccs2)CN(CC(=O)O)C1=O [Temocapril hydrochloride] | 1.02 | 1.03 | 1 | 1
22 | CC(=O)OCC(=O)[C@@]1(O)CC[C@H]2[C@@H]3CCC4=CC(=O)C=C[C@]4(C)[C@@]3(F)[C@@H](O)C[C@@]21C [Isoflupredone acetate] | 1.03 | 0.986 | 1 | 0.98
23 | CN(C)CCCN1c2ccccc2[S+]([O-])c2ccc(Cl)cc21 (stereo not drawn) [Chlorpromazine Sulfoxide] | 1.07 | 1.03 | 0.995 | 1.01
24 | CN(CCOc1ccc(NS(C)(=O)=O)cc1)CCc1ccc(NS(C)(=O)=O)cc1 [Dofetilide] | 0.985 | 0.992 | 0.999 | 1

Row | Structure (SMILES) | growth AUC normalised to DMSO control [1] | growth AUC normalised to DMSO control [2] | growth AUC normalised to DMSO control [3] | growth AUC normalised to DMSO control [4]
25 | O=C(O)Cc1csc(-c2ccc(Cl)cc2)n1 [Fenclozic acid] | 1.01 | 1.03 | 1.01 | 0.98
26 | CN1CCN(C2Cc3ccccc3Sc3ccc(Cl)cc32)CC1 (stereo not drawn) [Octoclothepin maleate salt] | 1.05 | 1.05 | 0.981 | 0.929
27 | Nc1ccc2cc3ccc(N)cc3nc2c1 [Proflavine hemisulfate] | 0.996 | 0.995 | 0.955 | 0.91
28 | Cc1c(C(=O)NN2CCCCC2)nn(-c2ccc(Cl)cc2Cl)c1-c1ccc(Cl)cc1 [Rimonabant] | 1.05 | 1.07 | 1 | 1
29 | Cc1ccc(=O)n(-c2ccccc2)c1 [Pirfenidone] | 0.932 | 0.875 | 1 | 1
30 | OC(CNCC(O)C1CCc2cc(F)ccc2O1)C1CCc2cc(F)ccc2O1 (stereo not drawn) [Nebivolol hydrochloride] | 0.957 | 1.01 | 0.998 | 0.925
31 | CC(C)Cc1ccc(CC(=O)O)cc1 [Ibufenac] | 1.06 | 1.06 | 1.01 | 0.981
32 | O=C(O)C1CSCN1 (stereo not drawn) [Timonacic] | 0.993 | 0.999 | 0.998 | 0.998
33 | CCC(=O)c1ccc(O)cc1 [Paroxypropione] | 1 | 0.985 | 0.994 | 1
34 | O=C(O)Cc1ccccc1Oc1ccc(Cl)cc1Cl [Fenclofenac] | 0.992 | 1.05 | 1.02 | 1.02
35 | CCOc1cc(N)c(Cl)cc1C(=O)NCC1CN(Cc2ccc(F)cc2)CCO1 (stereo not drawn) [Mosapride] | 0.938 | 0.981 | 0.988 | 0.722
36 | CN1CCN(c2c(F)cc3c(=O)c(C(=O)O)cn4c3c2OCN4C)CC1 [Marbofloxacin] | 0.0125 (active) | 0.0111 (active) | 0.00445 (active) | 0.00216 (active)
37 | Cc1cc2nc3c(=O)[nH]c(=O)nc-3n(C[C@H](O)[C@H](O)[C@H](O)CO)c2cc1C [Riboflavine] | 1.11 | 1.07 | 1 | 0.991
38 | C=C1[C@H](CO)[C@@H](O)C[C@@H]1n1cnc2c(=O)[nH]c(N)nc21 [Entecavir] | 1 | 0.996 | 0.999 | 0.987
39 | COc1ccc2cc1Oc1ccc(cc1)C[C@H]1c3c(cc4c(c3Oc3cc5c(cc3OC)CCN(C)[C@@H]5C2)OCO4)CCN1C [Cepharanthine] | 0.999 | 0.973 | 1.02 | 0.998
40 | N#Cc1ccc(Oc2ccc3c(c2)COB3O)cc1 [Crisaborole] | 1 | 1.02 | 1.01 | 1.02
41 | O=C(Oc1cccc2cccnc12)c1ccccc1 [Benzoxiquine] | 0.935 | 0.934 | 0.994 | 0.968
42 | CN(C)C(=O)COC(=O)Cc1ccc(OC(=O)c2ccc(NC(=N)N)cc2)cc1 [Camostat mesylate] | 1.02 | 1.03 | 0.997 | 1
43 | CC(=O)[C@@]12O[C@](C)(c3ccccc3)O[C@@H]1C[C@H]1[C@@H]3CCC4=CC(=O)CC[C@]4(C)[C@H]3CC[C@@]12C [Algestone acetophenide] | 0.955 | 0.983 | 1 | 0.993
44 | O=P(O)(O)C(O)(Cn1ccnc1)P(=O)(O)O [Zoledronic acid hydrate] | 0.972 | 0.988 | 1.01 | 0.994
45 | Nc1c(CC(=O)O)cccc1C(=O)c1ccc(Br)cc1 [Bromfenac] | 1.04 | 1.04 | 1.01 | 0.999
46 | Oc1ccc(C2CNCCc3c2cc(O)c(O)c3Cl)cc1 (stereo not drawn) [Fenoldopam] | 0.995 | 0.992 | 0.985 | 0.978
47 | CC[C@@H]([C@H](C)O)n1ncn(-c2ccc(N3CCN(c4ccc(OC[C@@H]5CO[C@@](Cn6cncn6)(c6ccc(F)cc6F)C5)cc4)CC3)cc2)c1=O [Posaconazole hydrate] | 0.87 | 0.875 | 1.01 | 0.979
